Source: PubChem
HepG2 tox: HepG2 cytotoxicity, counter-screen for TGF-b inhibitors; Potency, µM (highest dose often 46.1 µM), for inactives: at the highest dose activity change, negative = cytotoxicity, usual class: cytotoxic; HepG2 CAGA-GFP viability, ATP luminescence, 18 h; AID 588856; hit rate 0.76% among 410,000
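CellTiter-Glo luminescence gave cytotoxicity after 18 hours at 37 degrees C. The cells were HepG2 CAGA-GFP in 1% FBS DMEM, stimulated with 500 pg/mL TGF-beta after compound addition. %Activity was normalised to no-cell wells (complete cell-killing) and DMSO (no toxicity), and curves were fitted and classified.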
S2 tox: viability counter-screen for ATXN expression inhibitors; S2 cells (HEK-293 line with an ATXN2-luciferase reporter) viability, CellTiter-Fluor protease fluorescence, 24 h; Potency, µM (top dose mostly 56.7 µM), usual class: cytotoxic; hit rate 0.49% among 400,000; AID 651635; also: nearly all actives have a fitted effect of over 40% in size
KB-3-1 tox: KB-3-1 parental cell cytotoxicity | AID 1347075 | KB-3-1 viability, CellTiter-Glo ATP luminescence, 72 h | hit rate 1.4% among 400,000 | Potency, µM (doses to about 46.1 µM), hits mostly cytotoxic; also: % is scaled to controls: 0 for no effect and ±100 for the full control effect; nearly all actives have a fitted effect of over 60% in size
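72 h, 37 °C compound treatment of KB-3-1 parental cells; CellTiter-Glo added, 10 min, luminescence read. Data corrected against DMSO-only plates and normalized before curve fitting.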
TGFb inhibitor: TGF-b pathway inhibition | hit rate 1.2% among 410,000 | HepG2 CAGA-GFP TGF-b/SMAD3 reporter, GFP fluorescence, 18 h; TGF-beta stimulated, 500 pg/mL final | Potency, µM (doses to about 46.1 µM), inactives show at the top dose activity, negative = inhibition, usual class: inhibitors; also: % is scaled to controls: 0 for no effect and ±100 for the full control effect; nearly all actives have a fitted effect of over 65% in size
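Smad-responsive CAGA-GFP expression was quantified in HEPG2 cells exposed to compounds and 500 pg/mL final TGF-beta for 18 h at 37 degrees C; unstimulated wells defined full inhibition.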
KB-V1 cytotox: kills drug-selected multidrug resistant KB-V1 cells | KB-V1 MDR cells viability, CellTiter-Glo, 72 h | hit rate 3.4% among 400,000 | Potency, µM (doses to about 46.1 µM), hits mostly cytotoxic; also: % is scaled to controls: 0 for no effect and ±100 for the full control effect; nearly all actives have a fitted effect of over 60% in size
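KB-V1, DMEM (no phenol red) + 10% FBS; cpd pin-transferred, titration series; 72 h, 37 degrees C; CellTiter-Glo, luminescence. Data normalized, curve-fit.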
ATXN2 expr inh: inhibitors of ATXN2 expression; hit rate 0.72% among 360,000; HEK-293 ATXN2-luciferase reporter, luminescence, 24 h; Potency, µM (titrated, usually from 57 µM), inactives show at the highest dose activity change, negative = inhibition, actives largely listed as inhibitors; AID 1745845; also: % is scaled to controls: 0 for no effect and ±100 for the full control effect; nearly all actives have a fitted effect of over 55% in size
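qHTS (up to 57 uM final) was run with 24 h compound exposure of reporter cells at 37 °C. Each well was multiplexed: SteadyGlo luminescence measured ATXN2-luciferase expression after a fluorogenic Gly-Phe-AFC viability readout (25 uM final).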
The depositor's hits bear a star; i = inactive; ? = inconclusive; . = not tested or not shown; [ ] = remark or other dose. An excerpt weighted towards active compounds, which were near 5.9% of everything screened. Calls follow the shape of the dose curve; as a rule, active = well fitted curve in the direction sought with a large enough effect; inconclusive = small, poorly fitted or top-dose-only effect, or another doubt; inactive = no such curve, though single readings can be large; an effect the other way counts as inactive or inconclusive. Potency is read from the fitted curve at half-maximal effect.

SMILES | HepG2 tox | S2 tox | KB-3-1 tox | TGFb inhibitor | KB-V1 cytotox | ATXN2 expr inh
Cc1nn(C)cc1CN(C)C(=O)c1nn2c(c1Br)NC(c1cccs1)CC2C(F)(F)F (centres undefined) | -2% | i | i | -17% | i | -4%
COc1cc(C=C2CCC/C(=C\c3ccc(O)c(OC)c3)C2=O)ccc1O | . | 28µM* | . | . | . | 16µM*
Cc1ccc(OCC(=O)Nc2nc(-c3ccc(Br)cc3)ns2)cc1 | -17% | . | . | -18% | . | .
N=C(N)SCc1ccccn1 | -9% | i | i | -5% | i | 0%
Cc1ccc(-c2cc(C(F)F)n3ncc(C(=O)N4CCc5ccccc54)c3n2)cc1 | 7% | ? | i | ? | 5.8µM* | .
CN(C)S(=O)(=O)c1ccc(C(=O)Nc2nnc(-c3cccs3)o2)cc1 | -32% | ? | i | -13% | ? | .
COc1cc(CN2CC(=O)N(c3ccc(C)cc3)C2=S)cc(OC)c1OC | -18% | i | ? | -30% | 10µM* | -2%
O=c1[nH]c(CN(CCc2ccccc2)S(=O)(=O)c2ccc(Cl)cc2)nc2ccccc12 | -2% | i | i | -22% | 3.3µM* | -1%
COc1ccc(-c2cc(=O)c3ccccc3s2)cc1 | -39% | i | i | -21% | 15µM* | 100%
CCN(CC)CCC(=O)Nc1cccc2c1C(=O)c1ccccc1C2=O | -82% | i | ? | ? | 18µM* | ?
Cc1ccc(NC(=O)C2CCN(c3nc(-c4ccc(C(C)C)cc4)no3)CC2)c(Cl)c1 | -18% | . | . | -42% | . | .
O=[N+]([O-])c1ccc(Sc2cccc3cccnc23)c([N+](=O)[O-])c1 | -105% | 6.3µM* | ? | 4µM* | i | ?
CN(CC(=O)NCCc1ccc(S(N)(=O)=O)cc1)CC(=O)Nc1ccc(Cl)c(C(F)(F)F)c1 | -47% | i | 16µM* | 0% | i | ?
COC(=O)c1ccc(C(=O)OC)c(NC(=S)N2CCC(C)CC2)c1 | 15% | i | i | -2% | 16µM* | 1%
Cn1c(C(=O)N2CCCc3ccccc32)cc2sccc21 | -14% | i | ? | 17% | 15µM* | -2%
Cc1ccccc1C(=O)Oc1cc(-c2ccc3c(c2)OCO3)cc(=O)c2c(C)oc(C)c12 | -15% | i | i | 92% | i | -24%
COC(=O)C1=C(C)N(CC2CC2)C(=NCc2cccc(Cl)c2)N[C@H]1c1ccccc1 | -34% | i | i | ? | i | -6%
Cc1ccc(-n2[nH]c(C)c(/C=N/Nc3ccc([N+](=O)[O-])cc3[N+](=O)[O-])c2=O)cc1 | -49% | . | ? | ? | 16µM* | ?
COC(=O)c1ccccc1-c1cc(C)cc2c1OC(CNC(=O)c1cnc(C)cn1)C2 (centres undefined) | . | i | . | . | . | .
NC(=O)c1cc[n+](CC2=C(C(=O)[O-])N3C(=O)[C@@H](NC(=O)Cc4cccs4)[C@H]3SC2)cc1 | . | i | . | . | . | 2%
CCCCn1nc(C(=O)NCC(=O)Nc2c(C)cccc2C)c2ccccc2c1=O | -3% | i | i | ? | 1.6µM* | -12%
CCc1nnc(N/N=C/c2c(Cl)cccc2Cl)n1N | -100% | i | i | ? | i | -12%
O=C(C[C@H]1C[C@H](C(=O)N2CCOCC2)[C@@]2(CCC3CCCC3)c3[nH]c4cc(-c5ccco5)ccc4c3CCN2C1=O)NCC12CC3CC(CC(C3)C1)C2 | -5% | i | ? | ? | i | -19%
CCN(CC(=O)Nc1ccccc1OC)CC(=O)Nc1ccccc1-c1ccccc1 | 3% | i | 21µM* | ? | 8.2µM* | -29%
Cc1ccc(NCc2nc3ccccc3n2CCOc2ccccc2C)cc1 | -60% | ? | ? | ? | i | -23%
SMILES | HepG2 tox | S2 tox | KB-3-1 tox | TGFb inhibitor | KB-V1 cytotox | ATXN2 expr inh
CCCN(CC(=O)Nc1ccc(NC(C)=O)cc1)CC(=O)Nc1ccc(F)c(F)c1F | 7% | i | i | 27% | i | -2%
CCc1ccc2occ(CC(=O)Nc3c(C(=O)Nc4ccc(C)cc4)oc4ccccc34)c2c1 | 16µM* | i | i | 13% | i | 27%
OC(CNCCc1ccccc1)COc1ccc(OCC(O)CNCCc2ccccc2)cc1 (centres undefined) | -90% | ? | 21µM* | ? | ? | 28µM*
O=C(c1ccc(S(=O)(=O)N2CCCCC2)cc1)N1CCc2ccccc2C1 | -2% | . | i | -31% | ? | -16%
CC(C)CCNC(=O)c1cccc(S(=O)(=O)N2CCc3ccccc32)c1 | -23% | i | i | 4% | i | -9%
CCOc1ccc(N=C2SC(C(=O)Nc3ccccc3C#N)C(N)=C2C(=O)Nc2ccc(Cl)cc2)cc1 (centres undefined) | -41% | i | i | ? | i | 9%
COc1ccccc1-n1nnnc1SCC(=O)Nc1ccccn1 | 4% | i | i | -28% | 16µM* | 3%
CN(C)CCNC(=O)c1ccc(COc2ccc(Cl)cc2Cl)cc1 | 11µM* | ? | ? | ? | 18µM* | ?
COc1ccccc1NC(=O)c1cc2c(CO)cnc(C)c2oc1=Nc1cccc(C(N)=O)c1 | -14% | 14µM* | i | -13% | i | .
CCN(CC)C(=O)[C@H]1CC(CC(=O)NC/C=C(\C)CCC=C(C)C)C(=O)N2CCc3c([nH]c4ccc(OC)cc34)[C@]12C (some centres undefined) | -95% | 25µM* | ? | 11µM* | ? | ?
O=C(CSc1cccc[n+]1[O-])c1cc2ccccc2o1 | -42% | i | 18µM* | ? | 21µM* | 64%
CCc1ccc2oc(C(=O)Nc3ccccc3C(=O)OC)cc(=O)c2c1 | 4% | i | i | 6% | i | 2%
O=C(COc1ccccc1Br)NC1CCCC1 | -25% | i | ? | -24% | 16µM* | 6%
C=CC(=O)Nc1ccc(CN2C(=O)N(c3c(Cl)c(OC)cc(OC)c3Cl)Cc3cnc(NCCCCN(CC)CC)nc32)cc1 | -83% | 11µM* | 12µM* | ? | i | ?
COc1ccc(N(C(C)C(=O)N2CCC(Cc3ccccc3)CC2)S(C)(=O)=O)cc1 (centres undefined) | 1% | i | ? | 11% | 3.7µM* | -16%
